Among all 5,500 compounds or so, about 2,000 (36%) were called active. Another 18% or so got no clear call; they are omitted. No stated cut-off is given here; in the data, active means normalized growth mostly below about 0.91 (no sharp cut-off); inconclusive means no clear call, values can overlap the other calls; inactive means mostly above about 0.92. Some of the results follow.
Experiment: chemical genetic growth profiling, strain panel (AID 1159580);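 further: tested at 20 µM; growth read once vehicle control cultures reached saturation at 30 °C; 1 = growth at the plate median or of vehicle wells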
Details: growth OD

Measured: normalized growth

CC1CCc2cc(F)cc3c(=O)c(C(=O)O)cn1c23 (configuration not stated)
inactive: S. cerevisiae deletion strains, locus YJR075W, strain HOC1, stronger effect = lower value 0.967 | S. cerevisiae deletion strains, locus YKL009W, strain mrt4, stronger effect = lower value 0.957 | S. cerevisiae deletion strains, locus YKL068W, stronger effect = lower value 0.985 | S. cerevisiae deletion strains, locus YKL085W, strain MDH1 (second series), stronger effect = lower value 0.974 | S. cerevisiae deletion strains, locus YKL085W, strain MDH1, stronger effect = lower value 0.974 | S. cerevisiae deletion strains, locus YKL160W, strain elf1, stronger effect = lower value 0.971 | S. cerevisiae deletion strains, locus YKL190W, strain CNB1, stronger effect = lower value 0.991 | S. cerevisiae deletion strains, locus YKR001C, strain vps1, stronger effect = lower value 0.998 | S. cerevisiae deletion strains, locus YKR026C, strain gcn3, stronger effect = lower value 0.989 | S. cerevisiae deletion strains, locus YKR091W, strain srl3, stronger effect = lower value 0.994 | S. cerevisiae deletion strains, locus YLL001W, strain dnm1, stronger effect = lower value 0.966 | S. cerevisiae deletion strains, locus YLL026W, stronger effect = lower value 0.995 | S. cerevisiae deletion strains, locus YLL041C, strain sdh2, stronger effect = lower value 0.989 | S. cerevisiae deletion strains, locus YLR027C, strain aat2, stronger effect = lower value 0.988 | S. cerevisiae deletion strains, locus YLR039C, strain RIC1, stronger effect = lower value 0.892 | S. cerevisiae deletion strains, locus YLR058C, strain SHM2, stronger effect = lower value 0.983 | S. cerevisiae deletion strains, locus YLR102C, strain apc9, stronger effect = lower value 0.982 | S. cerevisiae deletion strains, locus YLR113W, strain HOG1, stronger effect = lower value 0.955 | S. cerevisiae deletion strains, locus YLR221C, strain rsa3, stronger effect = lower value 0.973 | S. cerevisiae deletion strains, locus YLR258W, strain gsy2, stronger effect = lower value 0.982 | S. cerevisiae deletion strains, locus YLR262C, strain YPT6 (second series), stronger effect = lower value 0.952 | S. cerevisiae deletion strains, locus YLR262C, strain YPT6, stronger effect = lower value 0.867 | S. cerevisiae deletion strains, locus YLR268W, strain sec22, stronger effect = lower value 0.894 | S. cerevisiae deletion strains, locus YLR320W, strain mms22, stronger effect = lower value 0.972 | S. cerevisiae deletion strains, locus YLR330W, strain CHS5, stronger effect = lower value 1.01 | S. cerevisiae deletion strains, locus YLR342W, strain FKS1 (second series), stronger effect = lower value 0.978 | S. cerevisiae deletion strains, locus YLR342W, strain FKS1, stronger effect = lower value 0.978 | S. cerevisiae deletion strains, locus YLR357W, strain rsc2, stronger effect = lower value 0.923 | S. cerevisiae deletion strains, locus YLR370C, strain arc18, stronger effect = lower value 0.991 | S. cerevisiae deletion strains, locus YLR371W, strain rom2, stronger effect = lower value 0.965 | S. cerevisiae deletion strains, locus YLR384C, strain iki3, stronger effect = lower value 0.985 | S. cerevisiae deletion strains, locus YLR418C, strain cdc73, stronger effect = lower value 0.96 | S. cerevisiae deletion strains, locus YML016C, strain PPZ1, stronger effect = lower value 0.986 | S. cerevisiae deletion strains, locus YML032C, strain rad52, stronger effect = lower value 0.95 | S. cerevisiae deletion strains, locus YML120C, strain ndi1, stronger effect = lower value 0.975 | S. cerevisiae deletion strains, locus YML124C, strain tub3, stronger effect = lower value 0.994 | S. cerevisiae deletion strains, locus YMR058W, strain fet3, stronger effect = lower value 0.998 | S. cerevisiae deletion strains, locus YMR078C, strain ctf18, stronger effect = lower value 0.961 | S. cerevisiae deletion strains, locus YMR125W, strain sto1, stronger effect = lower value 0.978 | S. cerevisiae deletion strains, locus YMR129W, stronger effect = lower value 0.992 | S. cerevisiae deletion strains, locus YMR205C, strain PFK2, stronger effect = lower value 0.968 | S. cerevisiae deletion strains, locus YMR223W, strain ubp8, stronger effect = lower value 0.992 | S. cerevisiae deletion strains, locus YMR231W, strain pep5, stronger effect = lower value 0.991 | S. cerevisiae deletion strains, locus YMR263W, strain SAP30, stronger effect = lower value 0.964 | S. cerevisiae deletion strains, locus YMR307W, strain GAS1, stronger effect = lower value 1.02 | S. cerevisiae deletion strains, locus YNL067W, strain RPL9B, stronger effect = lower value 0.962 | S. cerevisiae deletion strains, locus YNL071W, strain lat1, stronger effect = lower value 0.998 | S. cerevisiae deletion strains, locus YNL128W, strain TEP1, stronger effect = lower value 0.976 | S. cerevisiae deletion strains, locus YNL153C, strain GIM3, stronger effect = lower value 0.972 | S. cerevisiae deletion strains, locus YNL183C, strain NPR1, stronger effect = lower value 0.904 | S. cerevisiae deletion strains, locus YNL209W, strain ssb2, stronger effect = lower value 0.996 | S. cerevisiae deletion strains, locus YNL233W, strain BNI4, stronger effect = lower value 0.968 | S. cerevisiae deletion strains, locus YNL248C, strain rpa49, stronger effect = lower value 0.971 | S. cerevisiae deletion strains, locus YNL250W, strain rad50, stronger effect = lower value 0.973 | S. cerevisiae deletion strains, locus YNL271C, strain bni1, stronger effect = lower value 0.962 | S. cerevisiae deletion strains, locus YNL298W, strain CLA4, stronger effect = lower value 0.957 | S. cerevisiae deletion strains, locus YNL307C, strain MCK1, stronger effect = lower value 0.983 | S. cerevisiae deletion strains, locus YNL322C, strain KRE1 (second series), stronger effect = lower value 0.995 | S. cerevisiae deletion strains, locus YNL322C, strain KRE1, stronger effect = lower value 0.986 | S. cerevisiae deletion strains, locus YNR049C, strain mso1, stronger effect = lower value 0.987 | S. cerevisiae deletion strains, locus YNR052C, strain pop2, stronger effect = lower value 0.96 | S. cerevisiae deletion strains, locus YOL006C, strain TOP1, stronger effect = lower value 0.947 | S. cerevisiae deletion strains, locus YOL012C, strain htz1 0.784 | S. cerevisiae deletion strains, locus YOL147C, strain pex11, stronger effect = lower value 0.973 | S. cerevisiae deletion strains, locus YOR001W, strain rrp6, stronger effect = lower value 0.968 | S. cerevisiae deletion strains, locus YOR061W, strain CKA2, stronger effect = lower value 0.984 | S. cerevisiae deletion strains, locus YOR069W, strain VPS5, stronger effect = lower value 0.977 | S. cerevisiae deletion strains, locus YOR070C, strain gyp1, stronger effect = lower value 0.99 | S. cerevisiae deletion strains, locus YOR080W, strain dia2, stronger effect = lower value 0.992 | S. cerevisiae deletion strains, locus YOR083W, strain WHI5, stronger effect = lower value 0.969 | S. cerevisiae deletion strains, locus YOR106W, strain vam3, stronger effect = lower value 0.947 | S. cerevisiae deletion strains, locus YOR136W, strain idh2, stronger effect = lower value 0.98 | S. cerevisiae deletion strains, locus YOR144C, strain elg1, stronger effect = lower value 0.975 | S. cerevisiae deletion strains, locus YOR184W, strain ser1, stronger effect = lower value 0.959 | S. cerevisiae deletion strains, locus YOR231W, strain MKK1, stronger effect = lower value 0.982 | S. cerevisiae deletion strains, locus YOR265W, strain rbl2, stronger effect = lower value 0.982 | S. cerevisiae deletion strains, locus YOR270C, strain vph1, stronger effect = lower value 0.959 | S. cerevisiae deletion strains, locus YOR290C, strain snf2, stronger effect = lower value 0.955 | S. cerevisiae deletion strains, locus YOR316C, strain cot1, stronger effect = lower value 0.97 | S. cerevisiae deletion strains, locus YPL051W, strain arl3, stronger effect = lower value 0.984 | S. cerevisiae deletion strains, locus YPL055C, strain LGE1, stronger effect = lower value 0.985 | S. cerevisiae deletion strains, locus YPL078C, strain atp4, stronger effect = lower value 0.976 | S. cerevisiae deletion strains, locus YPL106C, strain sse1, stronger effect = lower value 0.963 | S. cerevisiae deletion strains, locus YPL240C, strain hsp82, stronger effect = lower value 0.974 | S. cerevisiae deletion strains, locus YPL241C, strain CIN2, stronger effect = lower value 0.997 | S. cerevisiae deletion strains, locus YPL256C, strain CLN2, stronger effect = lower value 0.974 | S. cerevisiae deletion strains, locus YPR119W, strain clb2, stronger effect = lower value 0.973 | S. cerevisiae deletion strains, locus YPR141C, strain kar3, stronger effect = lower value 0.961 | S. cerevisiae deletion strains, locus YPR163C, strain tif3, stronger effect = lower value 0.974 | S. cerevisiae deletion strains, locus YPR167C, strain met16, stronger effect = lower value 0.97 | S. cerevisiae deletion strains, strain wtn01, stronger effect = lower value 0.95 | S. cerevisiae strains, strain wild type, stronger effect = lower value 0.987

Reference: PubChem BioAssay AID1159580 (chemical genetic matrix, 2015)
